In the supplement of paper PMC6555819:

Tests used:
Assay in all cases: PBM binding z-score (relative to random genomic background probes); higher = stronger binding; sequences stand for … in GC…GCGATTGACAGCGTAGAATGAAGG
[1] = tested on: RARb homodimer (NR concentration 270 nM)
How it was run: (§1)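 Binding buffer was PBS pH 7.4 with 2% milk, 0.02% Triton X-100, 1 mM DTT, 0.2 mg/mL BSA and 0.4 mg/ml salmon testes DNA. In it, ligand-free nuclear receptor dimers were incubated 1 h on custom Agilent 4×180K protein-binding microarrays carrying double-stranded probes. Antibodies against each partner (one per run) detected binding, and z-scores were calculated against random background probes after regression normalization of scanned fluorescence.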

[2] = tested on: RARg:RXRa (NR concentration 270 nM, RXRa partner concentration 90 nM)
How it was run: as §1

[3] = tested on: RARg homodimer (NR concentration 270 nM)
How it was run: as §1

[4] = tested on: RXRa DBDmut IVT, anti-RXR (DBD mutation: RXRa K156A/R161A, NR concentration 90 nM)
How it was run: as §1

[5] = tested on: RXRa homodimer (NR concentration 180 nM)
How it was run: as §1

[6] = tested on: THRa:RXRa (NR concentration 90 nM, RXRa partner concentration 90 nM)
How it was run: as §1

[7] = tested on: THRa homodimer (NR concentration 90 nM)
How it was run: as §1

[8] = tested on: VDR:RXRa (NR concentration 270 nM, RXRa partner concentration 90 nM)
How it was run: as §1

[9] = tested on: VDR homodimer (NR concentration 270 nM)
How it was run: as §1

Q: For CCTCGGAGGACAGCAGGTCAGAGCTGTCCGCTTT, which PBM binding z-score [1] is on record?
A: 2.25

Q: And the PBM binding z-score [2]?
A: 2.17

Q: What about the PBM binding z-score [3] of the same sequence?
A: 1.91

Q: What about the PBM binding z-score [4] of the same sequence?
A: -0.0565

Q: What about the PBM binding z-score [5] of the same sequence?
A: 0.242

Q: And the PBM binding z-score [6]?
A: 1.74

Q: And the PBM binding z-score [7]?
A: 0.123

Q: And the PBM binding z-score [8]?
A: -0.115

Q: And the PBM binding z-score [9]?
A: -0.273

Q: With ACTAGTAGTTGAGACGAGGGCAACCGATAGGTTG as the sequence, how does the PBM binding z-score [1] read?
A: 1.26

Q: And the PBM binding z-score [2]?
A: 0.496

Q: And the PBM binding z-score [3]?
A: 0.837

Q: What about the PBM binding z-score [4] of the same sequence?
A: -0.186

Q: And the PBM binding z-score [5]?
A: 0.422

Q: And the PBM binding z-score [6]?
A: 2.71

Q: And the PBM binding z-score [7]?
A: -0.0205

Q: What about the PBM binding z-score [8] of the same sequence?
A: 0.766

Q: What about the PBM binding z-score [9] of the same sequence?
A: 0.686

Q: Which results are given for GCTAGCAGGCCAATTGGGTCACTCAATGACGGGC?
A: PBM binding z-score [1]: 1.94; PBM binding z-score [2]: 1.01; PBM binding z-score [3]: 1.15; PBM binding z-score [4]: -0.58; PBM binding z-score [5]: 0.841; PBM binding z-score [6]: 1.66; PBM binding z-score [7]: 0.0976; PBM binding z-score [8]: 0.89; PBM binding z-score [9]: -0.328

Q: CCTATCAGGCCAATCTGGGTCACTCAAGGCTTGA was tested. Which PBM binding z-score [1] did it give?
A: 2.48

Q: And the PBM binding z-score [2]?
A: 1.44

Q: And the PBM binding z-score [3]?
A: 1.71

Q: And the PBM binding z-score [4]?
A: 0.421

Q: What about the PBM binding z-score [5] of the same sequence?
A: 1.14

Q: What about the PBM binding z-score [6] of the same sequence?
A: 4.02

Q: And the PBM binding z-score [7]?
A: 1.16

Q: What about the PBM binding z-score [8] of the same sequence?
A: 0.878

Q: And the PBM binding z-score [9]?
A: -0.0119

Q: Which results are given for ATCGAAAGGTCGACGAGGCGAGTATACACCGTTT?
A: PBM binding z-score [1]: 2.61; PBM binding z-score [2]: 4.06; PBM binding z-score [3]: 3.74; PBM binding z-score [4]: 1.28; PBM binding z-score [5]: 4.22; PBM binding z-score [6]: 2.48; PBM binding z-score [7]: -0.128; PBM binding z-score [8]: 3.79; PBM binding z-score [9]: 0.605

Q: For CCTACTGGGCTATTCAGAGGTCATTGATCATATG, which PBM binding z-score [1] is on record?
A: 3.63

Q: What about the PBM binding z-score [2] of the same sequence?
A: 3.55

Q: What about the PBM binding z-score [3] of the same sequence?
A: 2.52

Q: What about the PBM binding z-score [4] of the same sequence?
A: 1.07

Q: And the PBM binding z-score [5]?
A: 3.56

Q: And the PBM binding z-score [6]?
A: 3.16

Q: And the PBM binding z-score [7]?
A: 1.28

Q: And the PBM binding z-score [8]?
A: 3.57

Q: What about the PBM binding z-score [9] of the same sequence?
A: 3.02

Q: Which results are given for TTTGCTAGGTCAGTTGGTCAGCTAACGAGCTGCC?
A: PBM binding z-score [1]: 2.57; PBM binding z-score [2]: 2.76; PBM binding z-score [3]: 3.54; PBM binding z-score [4]: 0.279; PBM binding z-score [5]: 0.82; PBM binding z-score [6]: 1.42; PBM binding z-score [7]: 0.0567; PBM binding z-score [8]: 0.134; PBM binding z-score [9]: -0.505

Q: With TAGCCTAGGTCATTGGGCGAGTATAGTACGCATC as the sequence, how does the PBM binding z-score [1] read?
A: 2.6

Q: What about the PBM binding z-score [2] of the same sequence?
A: 3.77

Q: And the PBM binding z-score [3]?
A: 4.01

Q: And the PBM binding z-score [4]?
A: 1.2

Q: And the PBM binding z-score [5]?
A: 2.88

Q: What about the PBM binding z-score [6] of the same sequence?
A: 2.72

Q: And the PBM binding z-score [7]?
A: 0.571

Q: And the PBM binding z-score [8]?
A: 2.14

Q: And the PBM binding z-score [9]?
A: 1.08

Q: With ACTGACAGGTGATGAAGGTAACTCAGGCTATCAT as the sequence, how does the PBM binding z-score [1] read?
A: -0.0164

Q: What about the PBM binding z-score [2] of the same sequence?
A: 0.199

Q: What about the PBM binding z-score [3] of the same sequence?
A: 0.358

Q: And the PBM binding z-score [4]?
A: -0.478

Q: What about the PBM binding z-score [5] of the same sequence?
A: 0.16

Q: And the PBM binding z-score [6]?
A: 0.769

Q: What about the PBM binding z-score [7] of the same sequence?
A: -0.122

Q: What about the PBM binding z-score [8] of the same sequence?
A: 0.103

Q: And the PBM binding z-score [9]?
A: -0.152

Q: What does the source list for CTCGAAAGGTCGGTTGAGGTGAGTACACGGATAA?
A: PBM binding z-score [1]: 2.53; PBM binding z-score [2]: 2.89; PBM binding z-score [3]: 2.79; PBM binding z-score [4]: 0.908; PBM binding z-score [5]: 2.34; PBM binding z-score [6]: 5.21; PBM binding z-score [7]: 1.47; PBM binding z-score [8]: 2.84; PBM binding z-score [9]: 1.71

Q: TTACCAAGGTGAGCTGAGGTCGCTGATCCAACTC was tested. Which PBM binding z-score [1] did it give?
A: 1.76

Q: And the PBM binding z-score [2]?
A: 1.33

Q: What about the PBM binding z-score [3] of the same sequence?
A: 1.22

Q: And the PBM binding z-score [4]?
A: -0.393

Q: And the PBM binding z-score [5]?
A: 1.2

Q: And the PBM binding z-score [6]?
A: 4.95

Q: What about the PBM binding z-score [7] of the same sequence?
A: 2.17

Q: What about the PBM binding z-score [8] of the same sequence?
A: 2.9

Q: What about the PBM binding z-score [9] of the same sequence?
A: 0.556

Q: For TCAAGTAGGTTAGTCGGGGCATTCAGCCAACATA, which PBM binding z-score [1] is on record?
A: 0.846

Q: And the PBM binding z-score [2]?
A: 0.431

Q: What about the PBM binding z-score [3] of the same sequence?
A: 0.362

Q: And the PBM binding z-score [4]?
A: 1.46

Q: And the PBM binding z-score [5]?
A: 0.586

Q: What about the PBM binding z-score [6] of the same sequence?
A: 1.26

Q: What about the PBM binding z-score [7] of the same sequence?
A: 0.656

Q: And the PBM binding z-score [8]?
A: 2.43

Q: What about the PBM binding z-score [9] of the same sequence?
A: 0.907

Q: With GCTAGTTGGTCAGTAACAGGTCACACACCGGTCG as the sequence, how does the PBM binding z-score [1] read?
A: 3.38

Q: And the PBM binding z-score [2]?
A: 2.86

Q: And the PBM binding z-score [3]?
A: 2.06

Q: What about the PBM binding z-score [4] of the same sequence?
A: 0.0356

Q: And the PBM binding z-score [5]?
A: 2.11

Q: What about the PBM binding z-score [6] of the same sequence?
A: 2.13

Q: And the PBM binding z-score [7]?
A: 1.06

Q: What about the PBM binding z-score [8] of the same sequence?
A: 1.68

Q: What about the PBM binding z-score [9] of the same sequence?
A: 0.753

Q: Which PBM binding z-score [1] does the source give for CCTTACGGGTCACTGACACGTTATAGCATTTGGA here?
A: 2.9

Q: And the PBM binding z-score [2]?
A: 4.76

Q: And the PBM binding z-score [3]?
A: 4.47

Q: What about the PBM binding z-score [4] of the same sequence?
A: 2.05

Q: And the PBM binding z-score [5]?
A: 4.94

Q: And the PBM binding z-score [6]?
A: 2.5

Q: What about the PBM binding z-score [7] of the same sequence?
A: 0.436

Q: And the PBM binding z-score [9]?
A: 0.844

Q: What does the source list for ATCGAAAAGTCGACGAGGTGAGTATACACCGTTT?
A: PBM binding z-score [1]: 0.0886; PBM binding z-score [2]: 0.532; PBM binding z-score [3]: 0.571; PBM binding z-score [4]: -0.248; PBM binding z-score [5]: 0.751; PBM binding z-score [6]: 1.74; PBM binding z-score [7]: 0.716; PBM binding z-score [9]: -0.201
